According to PubChem BioAssay AID651965 (National Center for Advancing Translational Sciences (NCATS), 2013):
In all, about 340,000 compounds went through this assay and about 6,400 (1.9%) were called active. Not shown: some 4% with an inconclusive outcome. The call rests on the fitted dose curve; in most records, active means well fitted falling curve with a large enough effect; inconclusive means small, poorly fitted or top-dose-only effect; inactive means no such curve, though single readings can be large or run the other way. Shown is part of a subset that was picked to be rich in actives.

What follows are compounds tested against ATP-dependent Clp protease proteolytic subunit (Bacillus subtilis (strain 168)) (UniProt P80244) (assay: qHTS Assay for Activators of ClpP). Details: purified B. subtilis ClpP, FRET peptide cleavage, 20 min; series mostly up to 57.5 µM; activity change, negative = active: at the top concentration.
Sequence of ATP-dependent Clp protease proteolytic subunit (Bacillus subtilis (strain 168)) (P80244 whole entry, looked up): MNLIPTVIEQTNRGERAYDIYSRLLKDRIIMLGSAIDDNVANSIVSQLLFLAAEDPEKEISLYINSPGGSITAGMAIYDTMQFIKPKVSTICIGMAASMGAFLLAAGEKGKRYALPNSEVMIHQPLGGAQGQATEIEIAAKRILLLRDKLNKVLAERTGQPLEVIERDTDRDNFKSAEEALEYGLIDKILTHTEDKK
Text: The Clp protease proteolytic subunit (ClpP) is the core unit of the Clp complex belonging to the peptidase family S14 that hydrolyzes protein into small peptides in the presence of ATP and magnesium. It is ubiquitously expressed and is the major protease in bacteria. […] Unlike common antibiotics that simply interfere with the essential enzyme activity, ADEP binding activates the ClpP core in the absence of the regulatory Clp-ATPases leading to uncontrolled proteolysis and eventually cell death. Activators binding to the docking site on ClpP can also block formation of the ClpXP and ClpA/C-P holoenzyme complexes interfering with the normal biological functions of ClpP and thus have the potential to become new anti-microbials.
To identify activators of ClpP, a FRET based quenching reversal assay was developed using a purified B. subtilis ClpP and a decapeptide substrate (FRET-FV). The FRET-FV is tagged with a fluorescent molecule amino benzoic acid (donor) at the N-terminus and a nitrotyrosine quencher (acceptor) at the C-terminus. FRET-FV cleaves upon activation of ClpP with ADEP treatement and reverses the quenching effect of the nitrotyrosine causing an increase in fluorescence emission signal at 430nm. This assay was used to screen the Molecular Libraries Small Molecule Repository (MLSMR).
NIH Molecular Libraries Probe Production Centers Network [MLPCN]
NIH Chemical Genomics Center [NCGC]
Assay Submitter (PI): Michael Maurizi, National Cancer Institute
Two and a half microL/well of purified enzyme solution (final concentrations 10 microg/mL B. subtilis ClpP in 100 mM Tris/HCl pH8, 100 mM KCl, 0.05% low protease BSA, 2.5% glycerol, 0.01% Tween-20 buffer) was dispensed into 1536-well assay plates (Greiner, black solid, medium-binding plates) with Aurora Discovery BioRAPTR Flying Reagent Dispenser (FRD, Beckton-Dickenson). Compound solution (23 nL) was transferred to the assay plate using Kalypsys pin tool equipped with a 1536-pin tool. […] FRET signals at time 0 and after 20 min room temperature incubation were obtained using the PerkinElmer Envision plate reader with 320nm excitation and 430nm emission filters. Delta FRET value (Time 20 - Time 0) was calculated and normalized to the delta FRET value of positive control ADEP (5.8 microM final concentration) and negative control DMSO and no enzyme wells.
Further: the source files actives as falling curves though it sought activators and does not explain the sign; nearly all actives have a fitted effect of over 65% in size.

SMILES | activity change, negative = active | Potency
CCOc1cc(C(C(=O)NCC2CCCO2)N(C(=O)Cn2nnc3ccccc32)c2cccc(OC)c2)ccc1O (stereo not given) | -0.295% (inactive) | 
O=C(CN1CCCC1)Nc1sc2c(c1C(=O)Nc1ccccc1)CCCC2 |  | 28.2 µM (active)
CC(=O)N1CCN(c2ccc(NCc3ccc(C(C)C)cc3)cc2)CC1 | -2.79% (inactive) | 
CC(=O)Nc1cc(C(=O)NCc2ccc(F)cc2)ccc1Sc1ccc(F)cc1 | 0.223% (inactive) | 
CCc1nc2ccc(C(=O)NCc3ccc(OC)cc3)cn2c1N(CC)Cc1cccc(Br)c1 | -26.8% (inactive) | 
COc1ccc(C(C)(O)c2nc(-c3cc(F)cc(F)c3)cs2)cc1 (stereo not given) | 0.362% (inactive) | 
Cc1ccc([C@H]2N[C@]3(CCCN(Cc4ccccc4)C3=O)[C@H]3C(=O)N(Cc4ccccc4)C(=O)[C@@H]23)cc1 | 1.37% (inactive) | 
CCC(C)(C)NC(=O)C(c1ccc(O)cc1)N(C(=O)Cn1nnc2ccccc21)c1ccc(NC(C)=O)cc1 (stereo not given) | -0.392% (inactive) | 
Cc1ccc(F)c(S(=O)(=O)NC(=O)C2(C)CCN2C(=O)CCc2cccs2)c1 (stereo not given) | -0.445% (inactive) | 
COc1cc2ccc(C(C)=O)c(O)c2cc1OC | 3.45% (inactive) | 
O=C(Nc1ccc(N2CCOCC2)cc1)c1cccc2c(-c3ccc(F)c(F)c3)coc12 | 24.2% (inactive) | 
CCc1nc(Nc2ccc3nccnc3c2)c2oc3ccccc3c2n1 |  | 28.2 µM (active)
COc1ccccc1-c1sc2ccccc2c1-c1ccc(C(C)=O)cc1 |  | 28.2 µM (active)
O=C(N/N=C\C1CC=CCC1)c1ccc(Br)o1 (stereo not given) | -1.65% (inactive) | 
Cc1ccc(-c2cn3c(n2)sc2cc(C(=O)NCCCc4ccccc4)ccc23)cc1 |  | 15.8 µM (active)
COc1ccc(-c2cn3c(n2)sc2cc(C(=O)Nc4ccc(F)cc4)ccc23)cc1 | -23.9% (inactive) | 
Cc1ccc(CC2(C)C(=O)Nc3ccc(OC(F)(F)F)cc32)cc1 (stereo not given) | -1.95% (inactive) | 
O=C(NNc1nc(N2CCCC2)nc(N2CCCC2)n1)c1ccccc1 | 0.913% (inactive) | 
C=CCn1c(-c2sc(-c3ccccc3)nc2C)n[nH]c1=S | -0.756% (inactive) | 
CCC(=O)Nc1c(S(=O)(=O)c2ccccc2)c2nc3ccccc3nc2n1Cc1ccccc1 |  | 14.1 µM (active)
CC(C)OC(=O)C(C#N)c1nc2ccccc2nc1N1CCN(Cc2ccccc2)CC1 (stereo not given) | -3.63% (inactive) | 
NC(=O)c1ccc(Nc2ccc3nonc3c2[N+](=O)[O-])cc1 | 0.816% (inactive) | 
NC(c1csc(NC(=O)Nc2cccc(C(F)(F)F)c2)n1)C1CCCCC1 (stereo not given) | 1.19% (inactive) | 
CCOC1=C2[C@@H](CN(S(=O)(=O)c3ccc(C)cc3)[C@H]2c2ccccc2F)[C@H]2C(=O)N(Cc3ccccc3)C(=O)[C@H]2C1 | -5.97% (inactive) | 

SMILES | activity change, negative = active | Potency
CC(=O)Nc1cnc(-c2ccc(O)cc2C)cn1 | -2.26% (inactive) | 
COC(=O)[C@@]12C[C@@H](CC(=O)N3CCCCC3)C(=O)N(Cc3ccc4c(c3)OCO4)C1=CCC(C)(C)C2 | 0.0879% (inactive) | 
O=C(NCc1ccccn1)c1cc2ccccc2oc1=O |  | 31.6 µM (active)
CC1(C(=O)NCc2cccc3ccccc23)CCN1Cc1ccc(-c2ccccc2)o1 (stereo not given) | -22.3% (inactive) | 
CCOC(=O)c1cc2cc(C)ccc2[nH]1 |  | 14.1 µM (active)
COc1ccc2oc(=O)c(C(=O)N3CCN(c4ccccc4F)CC3)cc2c1 | 0.738% (inactive) | 
O=[N+]([O-])c1cc(S(=O)(=O)N2CCCC2)ccc1NN=C1CCCC1 | 1.19% (inactive) | 
Cc1ccc2c(CN3CCN(S(=O)(=O)c4ccccc4C(F)(F)F)CC3)cc(=O)oc2c1 | -9.85% (inactive) | 
CC(=O)C1=C(O)C(=O)N(c2ccc(S(N)(=O)=O)cc2)C1c1ccccc1F (stereo not given) |  | 25.1 µM (active)
C=CCNC(=O)c1ccc2nc(-c3ccco3)c(-c3ccco3)nc2c1 | -8.38% (inactive) | 
O=C(COC(=O)/C=C/c1ccc(Cl)cc1)NC1CCS(=O)(=O)C1 (stereo not given) | -0.845% (inactive) | 
CC(C)c1cc(Cn2c3ccccc3c(=O)n2C(C)Cn2cc(C3CC3)nn2)on1 (stereo not given) | 4.78% (inactive) | 
Cc1nn(CC(=O)NCC2CCCO2)c(=O)c2cc3ccccc3n12 (stereo not given) | 3.78% (inactive) | 
O=[N+]([O-])c1ccc(N/N=C2/CCCCC2c2ccccn2)c([N+](=O)[O-])c1 (stereo not given) | -1.38% (inactive) | 
O=C(CSc1n[nH]c(-c2ccccc2)n1)N1CCCCC1 | 1.34% (inactive) | 
CCOC(=O)C1(C)CCCN(C(=O)c2ccc(F)c(Cl)c2)C1 (stereo not given) | -9.57% (inactive) | 
Cc1ccc(CN(Cc2cccnc2)C(=S)Nc2cccc(Cl)c2C)cc1 | -1.41% (inactive) | 
O=C(NCc1ccc2c(c1)OCO2)c1c(O)nc2sccn2c1=O | -1.8% (inactive) | 
COc1cc(OC)c(OC)cc1/C=C1\C=Cc2ccccc21 | -0.657% (inactive) | 
CN(Cc1ccccc1)C(=O)c1cc2c(=O)n(C)c3ccccc3c2s1 | -25.1% (inactive) | 
CCOC(=O)C(=O)C1C(=O)Nc2ccccc21 (stereo not given) | -7.79% (inactive) | 
CN(C)Cc1cn(-c2ccccc2)nc1-c1ccccc1 | -5.99% (inactive) | 
Cc1ccc(C)n1-c1nnc(N2CCC(C(=O)NCc3ccc(F)cc3)CC2)s1 | 10.4% (inactive) | 
CCN(Cc1ccccc1)C(=O)c1cn(-c2cccc(OC)c2)c(=O)c2ccccc12 | -15% (inactive) | 

SMILES | activity change, negative = active | Potency
COc1ccc(-n2c(-c3ccc(Cl)cc3)n[nH]c2=S)c(OC)c1 | -16.5% (inactive) | 
Cc1ccc(N2CC(C(=O)N3CCC4(CC3)CC(=O)c3ccccc3O4)CC2=O)cc1C (stereo not given) |  | 28.2 µM (active)
CCN(CC)c1nn2c(=O)c(C(=O)NCCc3ccccc3)cnc2s1 |  | 28.2 µM (active)
Cc1cc2nc(-c3ccc(F)cc3)c(Cc3ccsc3)n2c(C)c1Br | -3.99% (inactive) | 
COC(=O)Cc1c(C)c2ccc(OCC(=O)NCc3ccc4c(c3)OCO4)cc2oc1=O |  | 31.6 µM (active)
O=C1NC[C@H](CCCCN2CCN(CCc3ccccc3)C(=O)C2=O)N(CC2CCCCC2)C1=O | -1.02% (inactive) | 
OC(c1ccccc1)(c1ccccc1)C1CCN(CCCOc2ccccc2)CC1 | -0.0496% (inactive) | 
CCN1C(=O)[C@H]2[C@@H](c3ccc(-c4ccc(F)cc4)cc3)N[C@@](Cc3ccccc3)(C(=O)OC)[C@H]2C1=O | -23.2% (inactive) | 
CN(C)C1=C2C=CC=CC2/C(=C2/C=Cc3ccccc32)C=C1 (stereo not given) | 2.14% (inactive) | 
N=c1oc2ccccc2cc1C(=O)NCc1ccccc1 | 0.202% (inactive) | 
Cc1ccc(Nc2nc(N3CCOCC3)nc(N3CCOCC3)n2)cc1Cl | 1.71% (inactive) | 
COCCNc1nc(NCc2ccc(NC(C)=O)cc2)c2sccc2n1 | -15.9% (inactive) | 
O=C(Nc1ccc2nc(SCC(=O)N3CCCc4ccccc43)sc2c1)c1ccc(Cl)cc1 |  | 10 µM (active)
c1ccc(Cn2nnc3c(N4CCCCC4)ncnc32)cc1 | 0.615% (inactive) | 
Cc1nc2ccc(NC(=O)C3CCCCC3)cc2s1 | -1.11% (inactive) | 
O=C(CCC1N=C2c3ccccc3N=C(SCc3ccccc3F)N2C1=O)NCCc1ccccc1 (stereo not given) | 4.35% (inactive) | 
COc1ccccc1-c1nnc(-c2ccc(F)cc2)o1 | -0.414% (inactive) | 
COCCn1c(SCC(=O)Nc2ccc(F)cc2F)nc2c(c1=O)SCC2 | 1.65% (inactive) | 
Cc1ccc(Cn2c(C)c3cnn(CC(=O)NCCN4CCOCC4)c(=O)c3c2C)cc1 | -20.6% (inactive) | 
O=C1NC[C@H](Cc2ccc(O)cc2)N(C[C@@H]2CCCN2C[C@H](Cc2ccccc2)N2C[C@H](Cc3ccccc3)N(CC3CCCCC3)C(=O)C2=O)C1=O | -3.68% (inactive) | 
O=C(COc1ccccc1[N+](=O)[O-])N/N=C/c1ccc[nH]1 |  | 31.6 µM (active)
CC1(C(=O)NCc2ccco2)Cc2c(-c3ccc4c(c3)OCO4)ccnc2O1 (stereo not given) | 4.97% (inactive) | 
CC(C)c1ccc(OCC(O)Cn2cnc3ccccc32)cc1 (stereo not given) |  | 28.2 µM (active)
COc1cc2c(C(=O)O)c(C)n(C)c2c2ccccc12 | 3.23% (inactive) | 

SMILES | activity change, negative = active | Potency
C=CCOc1ccc(/C=C/C(=O)OCC(=O)NCC2CCCO2)cc1 (stereo not given) | 3.23% (inactive) | 
CN(CC(=O)O)C(=O)c1ccccc1 | 1.88% (inactive) | 
CO[C@H]1O[C@@H]2O[C@@]3(C)CC[C@@H]4[C@@H](C)CC[C@@H]([C@H]1C)[C@@]24OO3 | 0.445% (inactive) | 
CC(C)c1nc(N2CCOCC2)c(C#N)c2c1COC(C)(C)C2 |  | 15.8 µM (active)
OCCNc1ncnc2oc(-c3ccco3)c(-c3ccco3)c12 | 4.8% (inactive) | 
CCOC(=O)[C@]12CCC=C1N(Cc1ccccc1)C(=O)[C@H](CC(=O)N1CCCC1)C2 | -2.23% (inactive) | 
Cc1cc(NC(=O)CN2CCCC(C)C2)n(-c2nc3ccccc3s2)n1 (stereo not given) |  | 17.8 µM (active)
COc1ccc(N2c3ccccc3CN(Cc3ccccc3)[C@@H](C)[C@H]2Cc2ccc(-c3ccccc3)cc2)cc1 | -15.5% (inactive) | 
COc1ccc(-c2nc3cc(C)ccn3c2NC2CCCCC2)cc1SC1CCCCC1 | 3.39% (inactive) | 
O=C(COc1coc(CN2CCN(c3ccccc3)CC2)cc1=O)N1CCc2ccccc21 |  | 28.2 µM (active)
COCCNc1ncnc2c1nc1n2CCCC1 | 0.498% (inactive) | 
O=C(Cn1nc(C(F)(F)F)c2c1CCCC2)Nc1ccc(Cl)cc1 | -1.07% (inactive) | 
COc1ccc(C(c2nnnn2C2CCCC2)N2CCN(C/C=C/c3ccccc3)CC2)cc1 (stereo not given) | -3.35% (inactive) | 
CCC(Oc1ccccc1)C(=O)NCc1cccnc1 (stereo not given) |  | 35.5 µM (active)
Cc1cc(C)c2cc(C#N)c(N3CCNCC3)nc2c1 | -26% (inactive) | 
CCOC(=O)C1=C(C)c2ccccc2OC1(C)C(=O)OCC (stereo not given) | 1.75% (inactive) | 
Cc1ccc(-c2nc3c(Cl)cc(C(F)(F)F)cn3c2Cc2cccc(Cl)c2)cc1 | -12.4% (inactive) | 
COc1ccc(-c2[nH]nc(-c3ccccc3)c2-c2nc3ccccc3[nH]2)cc1 |  | 25.1 µM (active)
COc1cc(Cn2c3ccc(NC(=O)CC(C)c4ccccc4)cc3c(=O)n2C)ccc1F (stereo not given) | 4.54% (inactive) | 
COc1ccc(-c2cc(C(=O)NCCCN3CCCC3=O)c3ccccc3n2)cc1OC | -6.41% (inactive) | 
CN(C)c1ccc(/C=C/c2sc3ccccc3[n+]2C)cc1 | 0.862% (inactive) | 
COC(=O)C1(C(=O)OC)C/C=C\CN(S(=O)(=O)c2ccccc2[N+](=O)[O-])CCC1 | 0.858% (inactive) | 
Cc1c(CCO)sc[n+]1CC(=O)c1ccc2ccccc2c1 | 3.84% (inactive) | 
